TDP1 cell noCPT – qHTS for Inhibitors of human tyrosyl-DNA phosphodiesterase 1 (TDP1): qHTS in cells in absence of CPT; DT40 Tdp1-/- hTDP1 cells, no CPT, ATP luminescence, 48 h; Potency, µM (top dose mostly 46.2 µM), without a hit: top-dose activity change, negative = growth inhibition, most hits filed as inhibitors; 420,000 compounds, 15% hits; also: potency is read from the fitted curve at half-maximal effect; nearly all actives have a fitted effect of over 55% in size
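Readout: luminescence from CellTiter-Glo after 30 min in the dark at RT. Cells: DT40 Tdp1-/- with stable hTDP1, 400/well. Exposure: compounds alone, ≥48 hr, 37 °C.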
TDP1 cell CPT – DT40-hTDP1 cell growth loss with CPT. chicken DT40 Tdp1-/-;hTDP1 cells + 20 nM CPT, ATP luminescence, 48 h. Potency, µM (top dose mostly 46.2 µM), for inactives: at the top dose activity change, negative = growth inhibition, actives largely listed as inhibitors. 420,000 compounds, 12% hits. AID 686979; also: potency is read from the fitted curve at half-maximal effect; nearly all actives have a fitted effect of over 55% in size
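Chicken DT40 Tdp1-/- cells stably complemented with human TDP1 were seeded at 400 cells/well in medium containing 20 nM camptothecin, exposed to pin-transferred compounds, and grown at 37 °C for at least 48 hr. Viability was read as ATP luminescence.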
Gal4-VP16 FLuc – Gal4-VP16 reporter inhibition counter-screen; Drosophila S2 Gal4-VP16 UAS-luciferase, luminescence, 20 h; AID 2546; 310,000 compounds, 3.5% hits; Potency, µM (highest dose often 53.6 µM), without a hit: at the highest dose activity, negative = inhibition, most hits filed as inhibitors;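 also: Gal4-VP16 expression switched on by copper sulfate through the metallothionein promoter; potency is read from the fitted curve at half-maximal effect; nearly all actives have a fitted effect of over 50% in size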
IL-1B inflam inh – blocks inflammasome-driven IL-1 beta release; 360,000 compounds, 4.7% hits; THP-1 LPS/ATP IL-1B secretion, AlphaLISA, 16 h; hits give low values; activity change, % at 57.5 µM; in the data active = activity change below about -50%; inconclusive = mostly about -30% to -49%
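Secreted IL-1B measured by AlphaLISA bead assay after 16 h compound exposure of THP-1 cells; compounds (final up to 57.5 uM) added 1 h before LPS (250 ng/mL) and ATP (1.25 mM) stimulation; lower signal means less secretion.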
RORg inh – ROR gamma (mouse) transcription inhibition | AID 2551 | Drosophila S2 Gal4-RORgamma UAS-luciferase reporter, 20 h | P51450 | Potency, µM (highest dose often 53.6 µM), for the others: top-dose activity change, negative = inhibition, most hits filed as inhibitors | 310,000 compounds, 5.4% hits; also: potency is read from the fitted curve at half-maximal effect; nearly all actives have a fitted effect of over 60% in size
Target sequence (P51450 whole entry, looked up, the tested form may be a part): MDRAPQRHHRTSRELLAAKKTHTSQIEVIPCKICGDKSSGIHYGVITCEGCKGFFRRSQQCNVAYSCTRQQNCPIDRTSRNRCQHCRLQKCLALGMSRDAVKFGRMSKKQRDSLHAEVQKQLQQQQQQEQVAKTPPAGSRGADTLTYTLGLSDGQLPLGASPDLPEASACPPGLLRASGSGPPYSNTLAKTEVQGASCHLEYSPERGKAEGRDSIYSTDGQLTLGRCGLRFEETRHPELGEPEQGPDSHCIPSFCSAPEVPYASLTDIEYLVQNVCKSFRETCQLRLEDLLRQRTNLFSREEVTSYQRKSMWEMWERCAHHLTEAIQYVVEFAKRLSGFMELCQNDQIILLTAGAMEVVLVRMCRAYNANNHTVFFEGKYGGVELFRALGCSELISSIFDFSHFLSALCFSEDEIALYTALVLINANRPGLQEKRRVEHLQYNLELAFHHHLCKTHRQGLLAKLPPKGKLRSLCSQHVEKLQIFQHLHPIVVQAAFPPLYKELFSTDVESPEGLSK
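Compounds are pin-transferred onto Drosophila Schneider cells expressing a copper-inducible Gal4–ROR gamma transactivation domain fusion. After 1 hr, copper sulfate is added to 700 uM final; luciferase is read 20 hr later.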
ELG1 repair inh – inhibitors of ELG1-dependent DNA repair in HEK293T cells; HEK293T ELG1-luciferase reporter, luminescence, 16 h; DNA damage induced by 5-fluorouridine; Potency, µM (highest dose often 46.1 µM), without a hit: at the top dose activity change, negative = inhibition, usual class: inhibitors; 330,000 compounds, 2.3% hits; AID 504467; also: potency is read from the fitted curve at half-maximal effect; nearly all actives have a fitted effect of over 55% in size
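Reporter activity after DNA damage by 5-fluorouridine is monitored. Compound-treated cells incubate 16 hr at 37 °C, then ONE-Glo is added for 30 min before luminescence reading.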
* marks the source's active call; other numbers are inactive results; i = inactive; ? = inconclusive; / = no result given; ! = repeats disagree; [ ] = another dose, or the depositor's remark. Shown are actives, neighbours in structure and some others; about 21% of the full set was active somewhere. Unless noted, calls follow the shape of the dose curve; as a rule, active = well fitted curve in the direction sought with a large enough effect; inconclusive = small, poorly fitted or top-dose-only effect, or another doubt; inactive = no such curve, though single readings can be large; an effect the other way counts as inactive or inconclusive. % is scaled to controls: 0 for no effect and ±100 for the full control effect.

SMILES	TDP1 cell noCPT	TDP1 cell CPT	Gal4-VP16 FLuc	IL-1B inflam inh	RORg inh	ELG1 repair inh
Cc1ccccc1NC(=O)CC1SC(=Nc2ccc(O)cc2)NC1=O (stereo not drawn)	-9%	-19%	-1%	-3	26%	4%
CCc1ccc2[nH]c(=O)c(CN(Cc3ccc(OC)cc3)Cc3nnnn3CCOC)cc2c1	?	18µM*	-15%	?	-30%	0%
Cc1cc(C(=O)CSc2nc(N)cc(N)n2)c(C)n1CCc1ccc(F)cc1	?	?	-8%	-66*	-5%	?
CC(C)Cc1ccc(/C=C/C(=O)NC2CC2)cc1	?	-22%	16µM*	-23	?	?
COc1ccc(CNC(=O)NCc2ccc(OC)c(OC)c2)cc1OC	-6%	-10%	-5%	30	-2%	10%
CC(C)(C)[C@]1(O)CCN2C[C@H]3c4ccccc4CCc4cccc(c43)[C@@H]2C1	12µM*	8.2µM*!	?	-16	40%	-15%
CC(=O)c1cc2c(cc1NC(=O)c1cc(C)nn1-c1ccccc1)OCO2	3.7µM*	5.2µM*	-15%	24	1%	-15%
COc1ccc(-c2ccc(C(=O)N3CCOCC3)c3occc23)c(C)c1	18µM*	15µM*	/	16	/	/
COc1ccc(C)cc1N(C(=O)c1snc(C(N)=O)c1N)C(C(=O)NC1CCCCC1)c1ccc(C)o1 (stereo not drawn)	18µM*	18µM*	25%	-55*	18%	-20%
CC(=O)Nc1ccc(S(=O)(=O)N(C)CC(=O)OCC(=O)c2ccc3c(c2)NC(=O)CO3)cc1	7%	2%	/	12	/	8%
O=C(C1CCCCC1)N1CCOc2ccc(CN3CCN(Cc4ccccn4)CC3)cc2C1	-9%	0%[9.04 µM]	/	/	/	/
CCCCc1n(CC(=O)c2ccc(Cl)cc2)c2ccccc2[n+]1C	6.5µM*	6.5µM*	3%	-68*	49%	?
C/C(CCc1ccccc1)=N\NC(=S)NCCc1ccccc1	13µM*	?	6.3µM*	12	5µM*	-1%
Cc1ccccc1NCc1ccc(O)c2ncccc12	5.2µM*	2.6µM*	11µM*	45	11µM*	-3%
COc1cccc(NC(=O)CSc2nc3ccc(NC(=O)c4ccco4)cc3s2)c1	18µM*	13µM*	/	/	/	/
CCN(CC)S(=O)(=O)c1ccc(-c2nnc(SCC(N)=O)n2CC)cc1	0%	2%	-7%	11	19%	7%
CCN(CC)CCCN=C1N[C@@H](c2cccc(C(F)(F)F)c2)C(C(=O)OC)=C(C)N1CC	-86%	?	/	-26	/	?
O=C(c1ccc(Cl)c(S(=O)(=O)N2CCCCC2)c1)N1CCN(Cc2ccccc2)CC1	?	?	-4%	i	6%	19%
Cc1ccccc1C(=O)N1CCC(C(=O)Nc2nc3ccc(F)cc3s2)CC1	?	?	/	-26	/	?
COc1cc(N=CC2=C(O)c3ccccc3C2=O)cc(OC)c1	-26%	-7%	27%	0	?	?
CCOc1cccc2cc(-c3nc4ccc(C(=O)O)cc4[nH]3)c(=O)oc12	-23%	5%	/	/	/	/
COc1cc2c(c(OC)c1OC)-c1ccc(SC)c(=O)cc1C(NC(=O)C(F)(F)F)CC2 (stereo not drawn)	0.018µM*	0.092µM*	/	45	/	/
CCOC(=O)C1(Cc2cccc(OC)c2)CCN(Cc2cnc(SC)nc2)CC1	?	-27%	-5%	7	12%	-17%
CCOC(=O)[C@H]1[C@H]2COc3ccc(OC)cc3[C@@H]2N2C(=O)CN(CCc3c[nH]c4ccccc34)C(=O)[C@@]12C	?	?	/	0	/	-63%
O=C(Cc1cccs1)NC1CC(=O)N(c2ccccc2)C1 (stereo not drawn)	-2%	2%	/	/	/	/
SMILES	TDP1 cell noCPT	TDP1 cell CPT	Gal4-VP16 FLuc	IL-1B inflam inh	RORg inh	ELG1 repair inh
COc1ccc(C(=O)N2CCOC2CNC(=O)C(=O)NCc2ccccc2)cc1 (stereo not drawn)	?	9%	/	-18	/	/
CCOc1cc(-c2noc(N)c2C(=O)OC)cc(OCC)c1OCC	?	-13%	?	-106*	-44%	?
COc1cc(C(=O)Nc2ccccc2N2CCOCC2)ccc1OCC(=O)N1CCOCC1	-18%	-21%	/	-7	/	9%
CC(N)c1csc(Nc2nncc3ccccc23)n1 (stereo not drawn)	?	?	/	-70*	/	/
Cc1ccc2c(c1)COc1c3ccc(C(=O)NC(C)C)cc3nn1-2	10µM*	?	-21%	-2	-26%	?
Cc1ccc(CC(=O)N/N=C/c2ccc3c(c2)OCO3)cc1	-18%	4%	11%	21	?	?
CC(C)Nc1nc2nonc2nc1Nc1ccccc1	?	2%	-2%	/	20%	16µM*
COc1cccc(N2C(=O)Nc3ccc(Br)cc3C2(O)C(=O)NCCCN(C)C)c1 (stereo not drawn)	21%	20%	2%	21	10%	0%
O=[N+]([O-])c1ccc2c3n([n+]([O-])c2c1)CCN=C3c1ccc(Cl)cc1	15µM*	9.2µM*	/	-14	/	-4%
CC1CCN(S(=O)(=O)N2CCCC(C(=O)NCc3ccccc3Cl)C2)CC1 (stereo not drawn)	-21%	-19%	-6%	-15	3%	0%
CCCc1cc(=O)[nH]c2nnc(SCC(=O)Nc3cccc(C)c3)n12	25%	0%	/	/	/	/
O=C(NCCN1CCOCC1)C(=O)c1c[nH]c2ccccc12	8%	0%	-9%	5	-17%	?
O=c1[nH]c2ccc(NC(=S)Nc3ccccc3)cc2[nH]1	3%	1%	3%	-14	-14%	3%
O=C(NC(=O)c1ccccc1O)c1ccc2c(c1)CCO2	21µM*	-25%	?	19	5µM*	?
CCC(C(=O)NC1CC1)n1nc(C)c2c(C)n(-c3ccc(C)cc3)nc2c1=O (stereo not drawn)	10%	5%	-3%	28	0%	-2%
N#C/C(=C(/O)COC(=O)COc1cccc(Br)c1)c1nc2ccccc2[nH]1	-12%	?	13µM*	131	-11%	?
COc1ccc2c(Sc3ccccc3)c(C(=O)N3CCC(C)CC3)[nH]c2c1	?	21µM*	/	/	/	/

Screening results (PubChem BioAssay)
